The campaign covered roughly 2,500 compounds. About 1,100 (44%) were called active. The set was probably picked from earlier hits. Some of the results follow. Unmarked numbers belong to inactive results.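 How the source made its calls: active means inhibition above 50% at 4 µM in the single-point screen; inactive means inhibition of 50% or less.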
Assay: TNF-a-driven NF-kB reporter inhibitors, primary screen, selectivity assay for NOD1/NOD2 signaling inhibitor project, cell-based, HEK293T NF-kB-Luc, luminescence (AID 1852)
Details: TNF-a induced, 14 h, at 4 µM, active compounds read high

SMILES | inhibition
O=C(c1[nH]ncc1-c1ccc(Cl)cc1)C1CO1 (stereo unspecified) | 12.8%
COc1cccc(N2CCN(c3ncnc4c3[nH]c3ccc(F)cc34)CC2C)c1 (stereo unspecified) | 110% (active)
CCN(CC)c1ccc(S(=O)(=O)N2CCOCC2)cc1NC(=O)CN1CCc2ccccc2C1 | 21.6%
Cc1cccc(N2CCN(C(=O)Cc3cn(C)c4ccccc34)CC2)c1C | -31.6%
O=C(Sc1cccc2cccnc12)c1ccccc1Br | 105% (active)
Cc1sc2nc(C3CC3)nc(SCC(=O)N3CCc4ccccc4C3)c2c1C | -10.4%
Cc1cccc(-c2nnc(NC(=O)c3ccc(Cl)cc3)o2)c1 | 102% (active)
COc1cc(CNc2ccc3[nH]c(=O)[nH]c3c2)ccc1OCc1c(F)cccc1Cl | 49.2%
CCCCCCCCCn1ccc(=N)cc1 | 76.4% (active)
Cc1ccc(NC(=O)CN(c2ccc(Cl)cc2)S(=O)(=O)c2cc([N+](=O)[O-])ccc2Cl)c(C)c1 | -17.7%
C=CCn1c(Oc2ccc(C(=O)OC)cc2)nc2c1c(=O)n(C)c(=O)n2C | 47.2%
CC(=O)Nc1ccccc1OCC(=O)c1cc(C)n(Cc2cccs2)c1C | 28.3%
CC(=O)Cn1ncc(Br)c(Br)c1=O | 95% (active)
COc1ccc(C)cc1NC(=O)CN(C)S(=O)(=O)c1ccc2c(c1)c(=O)n(C)c(=O)n2C | 19.7%
CC(=O)NC(c1cccc([N+](=O)[O-])c1)c1ccc2cccnc2c1O (stereo unspecified) | 70.9% (active)
CCCCCCc1cc2cc(S(=O)(=O)c3ccc(Cl)cc3)c(=O)oc2cc1O | 65.1% (active)
CCOC(=O)N1CCN(C(=O)c2ccc3c(c2)N(C)C(=O)/C(=C\c2ccc(OCC)c(OC)c2)S3)CC1 | 21.6%
Clc1ccc(CSc2nnc(-c3ccncc3)o2)cc1 | 60.2% (active)
Cc1ccc(Nc2nnc(-c3ccncc3)s2)c(Br)c1 | 48%
CCc1ccc(-c2nc(CSCC(=O)N3CCN(c4ccccn4)CC3)c(C)o2)cc1 | 73.1% (active)
CCCCN(CC)S(=O)(=O)c1ccc(C(=O)Nc2nnc(-c3ccccc3Cl)o2)cc1 | 59.6% (active)
O=C1C(Cl)=C(Nc2ccccc2)C(=O)c2ccccc21 | -83.5%
CCOC(=O)N1CCN(C(=O)c2ccc(Oc3ccc([N+](=O)[O-])cc3)cc2)CC1 | -11.6%

SMILES | inhibition
COc1cccc(/C=C/C(=O)c2ccc(NS(=O)(=O)c3ccc(C)cc3)cc2)c1 | 4.1%
Cc1ccc(OCc2cc(C(=O)NC3CCCCC3)no2)cn1 | 46%
CCOc1ccc(-c2csc3ncn(-c4ccc(OC)cc4)c(=O)c23)cc1 | 44%
O=C(Nc1cc(C(F)(F)F)cc(C(F)(F)F)c1)Nc1cnn(-c2ccc([N+](=O)[O-])cc2)c1C(F)(F)F | 48.5%
COc1ccc2c(c1)oc(=O)c1ccccc12 | -18.4%
COc1ccc(C(NC(C)=O)c2ccc3cccnc3c2O)c(OC)c1 (stereo unspecified) | 99.8% (active)
Clc1ccccc1/C=C/c1nc(-c2ccccn2)no1 | -22.3%
Cc1ccc2c(C)ccc(O)c2n1 | -70.6%
O=C(Nc1nc(-c2ccc3c(c2)OCO3)cs1)c1ccncc1 | 34.9%
O=C(CSc1cccc2cccnc12)Nc1ccc(S(=O)(=O)N2CCOCC2)cc1 | 104% (active)
CCOc1ccccc1N1CCN(C(=O)c2cc(-c3cc(OC)ccc3OC)nc3ccccc23)CC1 | 1.3%
Fc1ccc2[nH]c3c(N4CCc5ccccc5C4)ncnc3c2c1 | 45.8%
COc1cc(C(=O)Nc2ccc(-c3nc4cc(C)ccc4o3)c(O)c2)cc(OC)c1OC | 13.8%
NC(=S)n1[nH]c(-c2ccc([N+](=O)[O-])cc2)c(N=Nc2ccc(Cl)cc2)c1=O | 88.7% (active)
CCOc1ccc2nc(SCc3ccc(CC(=O)O)cc3)c(C#N)cc2c1 | 64.6% (active)
Cc1ccc(-n2c(C)c([N+](=O)[O-])c3ccc(O)cc32)cc1 | 40.4%
COc1ccc(N(Cc2cc(=O)[nH]c3ccccc23)C(=O)CCl)cc1 | 21.4%
COc1ccc(-n2cnc3ccccc32)cc1 | 53.9% (active)
C=CCC1(CC=C)CCCN1C(=O)c1cc(COc2cncc(Cl)c2)on1 | 19.5%
CCC(=O)N1CCN(c2ccc(NC(=O)c3cc4ccccc4o3)cc2Cl)CC1 | 101% (active)
O=C1OCCC1Sc1nnc(-c2ccc(Cl)cc2Cl)o1 (stereo unspecified) | 35.1%
O=C(Nc1ccc2nn(-c3ccccc3)nc2c1)c1ccc2c(c1)OCCO2 | 31.9%
Oc1cccc2ccc(/C=C/c3ccccc3Br)nc12 | 51.4% (active)

SMILES | inhibition
Cc1ccc(Nc2c([N+](=O)[O-])c(=O)oc3ccccc23)cc1C | 6.4%
Cc1cccc(NC(=O)c2cccc(NS(=O)(=O)c3ccc(Cl)cc3)c2)c1 | 23.1%
COc1cccc(OCCn2cc(C(C)=O)c3ccccc32)c1 | 26.8%
CCOC(=O)c1sc(N2C(=O)C(O)=C(C(=O)c3ccco3)C2c2cccc([N+](=O)[O-])c2)nc1C (stereo unspecified) | 23.8%
COc1ccc(C(=O)c2ccccc2)c2c(O)ccc(C(=O)c3ccccc3)c12 | 53.3% (active)
Oc1[nH]c2ccccc2c1N=NC(=S)N1CCOCC1 | 94.8% (active)
CS(=O)(=O)c1ccc(Sc2nc3ccccc3s2)c([N+](=O)[O-])c1 | -1.5%
CC(=O)NC(c1cccs1)c1cc([N+](=O)[O-])c2cccnc2c1O (stereo unspecified) | 105% (active)
COc1cccc(-c2coc3c(C)c4oc(=O)c(CCC(=O)O)c(C)c4cc23)c1 | 69.3% (active)
Cc1ccc(C2=NOC(=O)/C2=C\C=C\c2ccccc2)cc1 | 94.8% (active)
O=C(Oc1c(-c2ccccc2)c(=O)n2c3c(cccc13)CC2)c1ccc(Cl)cc1 | 90.1% (active)
COc1ccc(-n2c(C)c([N+](=O)[O-])c3ccc(O)c(CN(C)C)c32)cc1 | 84.4% (active)
Cc1ccc(-c2csc(N3CCN(CCCn4c(-c5ccncc5)nc5ccccc54)CC3)n2)cc1 | -10.9%
CC(C)(C)c1nc(SCC(=O)Nc2nc3c(s2)CCCC3)c2ccccc2n1 | -17.1%
COc1cc(OC)c(OC)cc1/C=C1\CC(C)C/C(=C\c2cc(OC)c(OC)cc2OC)C1=O (stereo unspecified) | 32.3%
COC(=O)N1C(=O)[C@](CC(C)C)(c2ccccc2)N1C(=O)OC | 45.2%
Clc1ccc(-c2csc3ncnc(NCCN4CCOCC4)c23)cc1 | 60.1% (active)
CC(=O)c1c(C)[nH]c(C(=O)Nc2nc(-c3ccccc3)c(C)s2)c1C | -37.3%
CCCn1c(C)cc(C(=O)COc2ccc(C)nc2[N+](=O)[O-])c1C | -16.5%
CC(=O)c1ccc(N2CCN(c3ccnc4cc(Cl)ccc34)CC2)cc1 | 45.2%
Cc1ccc(C)c(S(=O)(=O)/N=C2\C=C(NS(=O)(=O)c3ccccc3)C(=O)c3ccccc32)c1 | 102% (active)
CCOC(=O)c1c(NC(=S)NCCc2ccccc2)sc2c1CC(C(C)C)OC2 (stereo unspecified) | 82.3% (active)
O=C(Nc1ccc2nc3n(c(=O)c2c1)CCCCC3)c1c(F)ccc([N+](=O)[O-])c1F | 94.6% (active)

SMILES | inhibition
CN1CCN(c2ccc(C(CC(N)=O)NC(=O)c3ccccc3)cc2[N+](=O)[O-])CC1 (stereo unspecified) | 10.7%
COc1ccc(CN(C)S(=O)(=O)c2nnc(NC(=O)c3cccc(F)c3)s2)cc1 | 29.9%
CC(=O)c1c(O)c(C)c(O)c2c1OC1=CC(=O)C(C(C)=O)C(=O)[C@@]12C (stereo partly specified) | 80.3% (active)
O=C(CSc1nc2scc(-c3ccccc3)c2c(=O)[nH]1)Nc1ccccc1 | 32.9%
CC(C)(C)c1ccc(/C=N/Nc2ccc(C(=O)O)cc2)cc1 | -61%
COc1cc(C(=O)N/N=C(\c2ccccc2)c2ccccn2)cc(OC)c1OC | 64% (active)
COc1ccc(-c2nnc(NC(=O)c3ccc([N+](=O)[O-])o3)o2)c(OC)c1 | 49.5%
Cc1c([N+](=O)[O-])c2ccc(O)cc2n1-c1ccccc1 | 60.9% (active)
Cc1ccc(C)c(OCc2cc(C(=O)NC3CCN(Cc4ccccc4)CC3)no2)c1 | 22.7%
CCCC1/C(=N/O)CC(c2ccccc2)NC1c1ccccc1 (stereo unspecified) | 31.6%
O=C(C1CCC(CNS(=O)(=O)c2cccs2)CC1)N1CCN(c2ccc(Cl)cc2)CC1 (stereo unspecified) | 67.1% (active)
CCn1ccnc1CN1CCCC(C(=O)c2ccc3cc(OC)ccc3c2)C1 (stereo unspecified) | 39.3%
CC(=O)c1c(C)[nH]c(C(=O)OCC(=O)Nc2sc3c(c2C#N)CCCC3)c1C | 58.6% (active)
CC1CC(C)C[N+](=C2C=C(N3CCCC3)CC(C)(C)C2)C1 (stereo unspecified) | 49.7%
N#C/C(=N\Nc1cccc(C(F)(F)F)c1)C(=O)c1csc(-c2cccnc2)n1 | 80.5% (active)
CC1CCN(c2ccc(-c3cccc(NC(=O)C(F)(F)F)c3)nn2)CC1 | -170%
O=C(N/N=C/c1ccc([N+](=O)[O-])o1)c1cc2ccccc2o1 | 52.9% (active)
COc1ccc(-n2cc(C#N)c(=O)[nH]c2=O)cc1 | 47.1%
COc1ccc(-c2cc(=O)oc3cc(OCC(=O)Nc4ccc(CCO)cc4)ccc23)cc1 | 38.3%
O=[N+]([O-])c1cccc(NC(=S)Nc2nc(-c3ccc(Cl)cc3Cl)cs2)c1 | 64.3% (active)
CC(=O)c1cccc(Nc2ncnc3ccc(Br)cc23)c1 | 60.8% (active)
Nc1ccc(C(=O)OCC(=O)N2CCc3ccccc3C2)cc1[N+](=O)[O-] | 31.9%

Reference: PubChem BioAssay AID1852 (Sanford-Burnham Center for Chemical Genomics, 2009)
